# Source: paper PMC5700166
# Positions count from the first letter of the chain named.
# Key:
# Test in all cases: protein-binding microarray (PBM); PBM: ~300 nM protein, 6 mM HEPES pH 7.8, 80 mM KCl, 0.5 mM EDTA, 0.5 mM EGTA, 6% glycerol, 35 ng/ul poly-dIdC, 1% milk, 1 h, room temperature; Ap Aiptasia and Nv Nematostella (sea anemones) / Co Capsaspora / Aq Amphimedon (sponge) / Dm Drosophila / Hu human; RHD is the Rel homology domain; high values mean tight binding
# Conditions in all cases: dsDNA, one strand shown
# GST-Ap-NF-kB RHD = target: T1, GST-Ap-NF-kB RHD (Exaiptasia pallida (Aiptasia), UniProt A0A913YAJ5 2-422)
# T1 sequence: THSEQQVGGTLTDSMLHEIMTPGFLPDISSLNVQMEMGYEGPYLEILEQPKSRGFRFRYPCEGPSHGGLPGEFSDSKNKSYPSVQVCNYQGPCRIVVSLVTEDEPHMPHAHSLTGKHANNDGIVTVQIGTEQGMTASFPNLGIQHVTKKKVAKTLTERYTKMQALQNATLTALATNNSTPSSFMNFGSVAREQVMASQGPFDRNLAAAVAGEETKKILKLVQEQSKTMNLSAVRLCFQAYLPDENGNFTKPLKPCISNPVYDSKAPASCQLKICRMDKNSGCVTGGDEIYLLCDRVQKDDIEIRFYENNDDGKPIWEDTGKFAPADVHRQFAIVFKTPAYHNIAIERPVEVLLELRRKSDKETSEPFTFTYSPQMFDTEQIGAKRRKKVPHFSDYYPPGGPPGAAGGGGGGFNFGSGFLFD
# [1] = target: T2, GST-Nv-NF-kB (Cys allele) (Nematostella vectensis, UniProt E5G601 2-411)
# T2 sequence: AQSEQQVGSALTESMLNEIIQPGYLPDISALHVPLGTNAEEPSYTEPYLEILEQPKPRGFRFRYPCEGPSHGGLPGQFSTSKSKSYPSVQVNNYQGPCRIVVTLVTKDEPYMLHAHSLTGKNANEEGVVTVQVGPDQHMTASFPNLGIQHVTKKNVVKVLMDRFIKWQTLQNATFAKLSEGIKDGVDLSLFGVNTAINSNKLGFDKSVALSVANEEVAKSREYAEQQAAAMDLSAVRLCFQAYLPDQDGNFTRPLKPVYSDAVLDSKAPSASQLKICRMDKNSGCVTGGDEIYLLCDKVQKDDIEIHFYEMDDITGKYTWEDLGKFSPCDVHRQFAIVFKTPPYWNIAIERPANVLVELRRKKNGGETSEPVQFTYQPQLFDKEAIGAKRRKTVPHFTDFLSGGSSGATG
# [2] = target: T3, GST-Nv-NF-kB (Ser allele) (Nematostella vectensis, UniProt A7UNT2 2-411)
# T3 sequence: T2 sequence with Q21R, C66S, S207N, E215Q, V217A, E225K, A268E, D399E
# GST-Co-NF-kB = target: T4, GST-Co-NF-kB (Capsaspora owczarzaki, UniProt F1ARL5 200-546)
# T4 sequence: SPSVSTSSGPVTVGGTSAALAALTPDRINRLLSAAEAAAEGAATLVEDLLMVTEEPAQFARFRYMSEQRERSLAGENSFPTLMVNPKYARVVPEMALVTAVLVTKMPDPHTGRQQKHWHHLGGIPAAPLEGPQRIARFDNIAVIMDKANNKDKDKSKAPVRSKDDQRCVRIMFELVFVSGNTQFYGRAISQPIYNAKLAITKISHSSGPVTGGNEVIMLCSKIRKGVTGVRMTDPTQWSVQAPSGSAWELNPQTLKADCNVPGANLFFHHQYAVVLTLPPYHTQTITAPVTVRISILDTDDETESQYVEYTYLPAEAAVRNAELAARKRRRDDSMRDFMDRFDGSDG
# GST-Dm-Relish = target: T5, GST-Dm-Relish (Drosophila melanogaster, UniProt Q94527 99-473)
# T5 sequence: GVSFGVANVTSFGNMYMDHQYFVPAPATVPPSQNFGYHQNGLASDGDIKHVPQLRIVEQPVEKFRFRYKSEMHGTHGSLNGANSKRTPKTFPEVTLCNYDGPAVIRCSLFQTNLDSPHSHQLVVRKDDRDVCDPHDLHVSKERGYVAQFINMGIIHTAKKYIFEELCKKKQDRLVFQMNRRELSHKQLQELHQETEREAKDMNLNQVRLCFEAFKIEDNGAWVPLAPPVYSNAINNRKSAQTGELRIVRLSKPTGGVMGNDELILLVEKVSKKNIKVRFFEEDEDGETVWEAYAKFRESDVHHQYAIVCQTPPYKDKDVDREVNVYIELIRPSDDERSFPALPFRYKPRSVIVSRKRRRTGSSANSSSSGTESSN
# GST-Aq-NF-kB = target: T6, GST-Aq-NF-kB (Amphimedon queenslandica, UniProt A9Y5G7 2-389)
# T6 sequence: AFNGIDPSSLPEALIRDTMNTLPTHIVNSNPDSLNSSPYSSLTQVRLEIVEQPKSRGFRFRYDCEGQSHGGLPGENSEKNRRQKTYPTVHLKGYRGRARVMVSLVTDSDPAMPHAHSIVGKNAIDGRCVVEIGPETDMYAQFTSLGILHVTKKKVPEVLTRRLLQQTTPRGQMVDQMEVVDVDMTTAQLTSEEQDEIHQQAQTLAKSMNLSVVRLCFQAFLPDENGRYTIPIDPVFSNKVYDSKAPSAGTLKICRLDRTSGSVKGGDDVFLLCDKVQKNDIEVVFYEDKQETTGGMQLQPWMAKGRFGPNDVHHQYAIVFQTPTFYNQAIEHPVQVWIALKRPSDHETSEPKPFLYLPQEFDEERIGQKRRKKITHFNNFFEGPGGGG
# GST-Hu-p50 = GST-Hu-p50 (Homo sapiens, UniProt P19838 7-356)
# Sequence of GST-Hu-p50 (P19838 7-356): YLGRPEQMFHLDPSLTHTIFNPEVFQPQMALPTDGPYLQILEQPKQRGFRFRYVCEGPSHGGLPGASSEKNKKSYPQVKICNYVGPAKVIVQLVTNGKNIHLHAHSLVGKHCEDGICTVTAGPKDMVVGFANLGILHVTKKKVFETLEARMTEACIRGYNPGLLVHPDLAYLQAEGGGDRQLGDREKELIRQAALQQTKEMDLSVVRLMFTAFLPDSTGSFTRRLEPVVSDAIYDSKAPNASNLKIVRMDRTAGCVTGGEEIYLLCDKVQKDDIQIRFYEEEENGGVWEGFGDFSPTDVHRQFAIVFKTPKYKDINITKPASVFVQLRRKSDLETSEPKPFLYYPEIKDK
Sequence,binding signal (GST-Ap-NF-kB RHD) [z-score],binding signal [1] [z-score],binding signal [2] [z-score],binding signal (GST-Co-NF-kB) [z-score],binding signal (GST-Dm-Relish) [z-score],binding signal (GST-Aq-NF-kB) [z-score],binding signal (GST-Hu-p50) [z-score]
CCGATTAACATCAGAAGATCCCCTGATGTTAATCGGGTCTTGATTCGCTTGACGCTGCTG,7.16,6.92,6.96,2.91,7.44,6.44,5.61
CCGATTAACATCACCTTTCCCCCTGATGTTAATCGGGTCTTGATTCGCTTGACGCTGCTG,6.53,6.31,7.29,9.42,2.89,4.77,5.65
CCGATTAACATCAAAATACCCCCTGATGTTAATCGGGTCTTGATTCGCTTGACGCTGCTG,9.02,7.56,8.62,7.21,7.72,7.21,6.58
CCGATTAACATCAGGCCTTTCCCTGATGTTAATCGGGTCTTGATTCGCTTGACGCTGCTG,2.77,4.72,2.62,1.36,5.87,6.74,3.53
CCGATTAACATCAGGGCATCCCCTGATGTTAATCGGGTCTTGATTCGCTTGACGCTGCTG,7.7,8.03,5.95,2.46,9.13,8.18,5.52
CCGATTAACATCAGGGGAATCAATGATGTTAATCGGGTCTTGATTCGCTTGACGCTGCTG,5.46,6.47,8.04,5.78,5.48,4.26,4.98
CCGATTAACATCAGATTTTCCCATGATGTTAATCGGGTCTTGATTCGCTTGACGCTGCTG,3.85,5.14,6.26,5,1.26,4.25,3.82
CCGATTAACATCAAGAAGTCCCCTGATGTTAATCGGGTCTTGATTCGCTTGACGCTGCTG,7.72,7.86,7.55,3.14,7.58,6.79,6.73
CCGATTAACATCAAGGGGATTTATGATGTTAATCGGGTCTTGATTCGCTTGACGCTGCTG,7.79,9.15,11.3,3.44,8.3,6.25,7.34
CCGATTAACATCAAAAACCCCCGTGATGTTAATCGGGTCTTGATTCGCTTGACGCTGCTG,9.67,8.8,8.78,4.41,10.8,8.35,7.43
CCGATTAACATCACAAACCCCCCTGATGTTAATCGGGTCTTGATTCGCTTGACGCTGCTG,6.66,4.96,6.4,3.99,7.41,5.34,6.08
CCGATTAACATCACCCGGGAAACTGATGTTAATCGGGTCTTGATTCGCTTGACGCTGCTG,2.48,2.39,3.08,4.78,1.11,2.32,1.81
